An excerpt weighted towards active compounds, which were near 21% of everything screened.
Shiga toxin inh = A qHTS for Small Molecule Inhibitors of Shiga Toxin. inhibition, % at 38.7 µM. Vero cells, Shiga toxin protein synthesis inhibition reporter. AID 2315, 2010. actives 9.2% (n = 290,000); in the data active = inhibition mostly above about 28%, no sharp cut-off; inactive = mostly below about 43%
Pf growth 96h = Primary qHTS for delayed death inhibitors of the malarial parasite plastid, 96 hour incubation; actives 6.9% (n = 320,000); Potency, µM (doses to about 28.7 µM), most hits filed as inhibitors; AID 504834, 2011; P. falciparum luciferase reporter growth, 96 h
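Parasite growth measured via integrated firefly luciferase reporter in P. falciparum. Infected erythrocytes at 2% hematocrit, 0.05% parasitemia final were treated 96 hours at 37 C under 5% CO2, and luminescence was read.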
SARS PLP yeast = qHTS of Yeast-based Assay for SARS-CoV PLP | Potency, µM (doses to about 32.9 µM), usual class: activators | actives 0.19% (n = 330,000) | S. cerevisiae expressing SARS-CoV PLpro, growth rescue | AID 485353, 2010; calls by dose curve; note: nearly all actives have a fitted effect of over 55% in size
Pf growth 48h = Primary qHTS for delayed death inhibitors of the malarial parasite plastid, 48 hour incubation | P. falciparum luciferase growth in erythrocytes, 48 h | Potency, µM (top dose mostly 28.7 µM), most hits filed as inhibitors | actives 5.9% (n = 310,000)
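A one-generation exposure of luciferase-tagged malaria parasites in RPMI 1640/Albumax erythrocyte culture, 37 C and 5% CO2. Inhibition is inferred from decreased luminescence after adding detection reagent.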
Cycloheximide cs = Cycloheximide Counterscreen for Small Molecule Inhibitors of Shiga Toxin; AID 2314, 2010; cell reporter, cycloheximide protein synthesis inhibition counterscreen; actives 12% (n = 300,000); max response, %; in the data active = max response mostly above about 13%, no sharp cut-off; inactive = mostly below about 14%; note: read at 38.3 µM for the half of the compounds with a filed dose
NS1 inh = qHTS Assay for Inhibitors of Influenza NS1 Protein Function; Potency, µM (doses to about 46.1 µM); actives 0.4% (n = 270,000); calls by dose curve; note: actives are rising curves; nearly all actives have a fitted effect of over 50% in size
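Compounds were scored for reversing the slow growth caused by influenza A NS1 in S. cerevisiae, measured by optical density at 600 nm. Assay medium contained 2% galactose at pH 6.0; NS1-free yeast of the same strain were the positive control.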
Numbers stand for hits; - = inactive; ? = inconclusive; . = not tested or not shown; [ ] = remark or other dose. Unless noted, calls come from the whole dose curve; as a rule, active = well fitted inhibition curve with a large enough effect; inconclusive = small, poorly fitted or top-dose-only effect, or another doubt; inactive = no such curve, though single readings can be large or run the other way.

SMILES | Shiga toxin inh | Pf growth 96h | SARS PLP yeast | Pf growth 48h | Cycloheximide cs | NS1 inh
O=C(COC(=O)c1ccc(F)cc1F)Nc1cc(S(=O)(=O)N2CCOCC2)ccc1Cl | . | - | - | - | . | .
O=C(CCN1C(=O)C2CCCCC2C1=O)Nc1nc(-c2ccccc2)cs1 (stereo not drawn) | - | - | - | - | 17.1 | -
COc1cc(SC)ccc1C(=O)NCC1CCCO1 (stereo not drawn) | - | . | - | - | 24 | -
CC1(C)CC(C(CCN(Cc2ccccc2)C(=O)c2ccco2)c2ccc(F)cc2)CCO1 (stereo not drawn) | - | 1.5µM | - | 12µM | - | -
CCN(Cc1ccncc1)C(=O)c1cccc(S(=O)(=O)N2CCCCC2)c1 | . | . | - | . | . | .
COc1ccc(N(CC(=O)NC2CCCCC2)C(=O)c2ccc(C)s2)c(OC)c1 | - | - | - | ? | - | -
COCC(=O)Nc1nc(-c2ccc(-c3ccccc3)cc2)cs1 | 80.9 | - | - | - | 64.7 | -
COC(=O)c1ccc(CN2C(=O)NC(Cc3c[nH]c4ccccc34)C2=O)cc1 (stereo not drawn) | 118 | - | - | - | 37 | -
COc1ccc(C2C(C(=O)N3CCN(C)CC3)c3ccccc3C(=O)N2C2CCCCC2)cc1 (stereo not drawn) | - | - | - | ? | - | -
Cc1cc(NC(=O)CSCC(=O)N(C)Cc2ccc(Cl)cc2Cl)no1 | . | - | - | - | . | .
Cc1ccc(S(=O)(=O)N2CCOCC2)cc1C(=O)Nc1cc(Cl)ccc1N1CCOCC1 | . | ? | - | 4.65µM | . | .
COc1ccc(-c2ccc(-c3noc(-c4ccc(OC)c(OC)c4)n3)c(OC)n2)cc1 | - | . | - | - | - | -
C1COC(NC(C2CC2)C2CC2)=N1 | - | ? | - | ? | - | -
CCOc1ccc(CNC(=O)c2ccc(NC(=O)C3=CSCCO3)cc2)cc1 | - | ? | - | - | 34 | -
OC1(c2ccc(F)cc2)CCN(Cc2nnnn2Cc2cccs2)CC1 | - | - | - | - | - | -
CC1(C)CC(N2CCCCC2)=CC(=[N+]2CCCCC2)C1 | - | ? | - | ? | - | -
CN(C)CCCN(C(=O)c1ccc(S(=O)(=O)N(C)C2CCCCC2)cc1)c1nc2ccc(Br)cc2s1 | - | ? | - | 13.1µM | - | -
COc1cccc(CNCc2ccccc2Br)c1OC | . | 9.3µM | - | - | - | -
CCOC(=O)c1ccc(NC(=O)CN(c2ccc(C)cc2)S(=O)(=O)c2c(C)n[nH]c2C)cc1 | - | - | - | 13µM | - | -
CC(=O)Oc1ccc2ccccc2c1C(NC(=O)Cc1ccccc1)c1ccccc1 (stereo not drawn) | - | ? | - | 4.1µM | - | -
COc1ccccc1C(=O)NCCn1cc(SCC(=O)NCC2CCCO2)c2ccccc21 (stereo not drawn) | - | 10µM | . | ? | - | -
Cc1ccc(-c2nnc(-c3ccc(NC(=O)c4ccco4)cc3)o2)cc1 | - | ? | - | - | - | ?
CC(C)n1nnnc1SCC(=O)NNC(=O)C1CCCCC1 | - | - | - | - | - | -
Cc1cc(C)cc(N2C(N)=NC(N)=NC2c2ccccc2F)c1 (stereo not drawn) | - | - | - | 3.3µM | - | -
COc1ccc(/C(=C/Nc2cccc(Br)c2)C(C)=O)cc1OC | - | - | - | - | - | .
SMILES | Shiga toxin inh | Pf growth 96h | SARS PLP yeast | Pf growth 48h | Cycloheximide cs | NS1 inh
COc1ccc(C2CCCCCN2Cc2nc3ccccc3c(=O)n2CC(N)=O)cc1 (stereo not drawn) | - | ? | - | - | - | -
Cc1ccc(OC(C)C(=O)N2CC(=O)Nc3ccccc32)cc1 (stereo not drawn) | - | - | - | - | - | -
Cc1cccc(C(C(=O)NC2CCCCC2)N(Cc2cccnc2)C(=O)c2csnn2)c1 (stereo not drawn) | - | ? | - | ? | - | -
CCOC(=O)C(NC(=O)CC)C(O)c1cccc([N+](=O)[O-])c1 (stereo not drawn) | - | - | - | - | - | -
O=C(NCCCN1CCCC1=O)c1cccc(S(=O)(=O)N2CCCCC2)c1 | . | ? | - | ? | . | .
N#C/C(=C(/O)COc1ccccc1)c1nc2ccccc2s1 | - | - | . | - | - | .
COCCNC(=O)c1cccc(OC2CCN(Cc3ccccc3C)CC2)c1 | - | 1.5µM | - | - | - | -
C=C(C)CSc1nc2ccccc2[nH]1 | 59 | - | - | - | 29 | -
Cc1cc(NC(=O)COC(=O)C(C)Oc2ccc(Cl)cc2Cl)no1 (stereo not drawn) | - | - | - | - | - | -
COc1ccccc1CNC(=O)CCSCc1cccc(Cl)c1 | - | 1.2µM | - | - | - | -
COc1ccc(NC(=O)CN(C)C(=O)Cc2n[nH]c(=O)c3ccccc23)cc1 | . | - | - | - | . | .
COc1ccc(C(=O)Nc2cc(C(F)(F)F)ccc2-n2cncn2)cc1 | - | ? | - | . | - | -
CCOC(=O)c1nc2nc(-c3cccs3)cc(C(F)(F)F)n2n1 | - | 8.3µM | - | - | - | -
Cc1cc(NC(=O)c2cc(C3CC3)on2)no1 | 73.0 | - | - | - | 40.5 | -
CC(C)CC(=O)N=Nc1c(O)[nH]c2ccccc12 | 106 | ? | - | - | 26 | .
COc1ccc(C(=O)NC(=S)NC(C)C)cc1Br | 65 | ? | - | - | 23 | -
c1ccc(-c2nc3cc4ccccc4cc3[nH]2)nc1 | - | - | - | - | - | -
O=C(CN1CCCC1)Nc1ccccc1Cl | - | - | - | . | - | -
O=C(Nc1nc(-c2ccccc2)cs1)C1CCCO1 (stereo not drawn) | 110.9 | ? | - | - | 38.1 | -
COc1cc([N+](=O)[O-])ccc1NC(=O)Cn1ccsc1=N | - | - | - | - | - | -
Clc1ccc(OCCCCSc2ncccn2)cc1 | - | - | - | . | - | -
S=c1nc(NCc2ccc3c(c2)OCO3)c2ccccc2[nH]1 | - | ? | - | - | - | -
COc1ccc(CN=C(C)c2c(C(F)(F)F)[nH]n(-c3nc4ccccc4s3)c2=O)cc1 | 122 | . | - | - | 42 | -
CCn1c(-c2cc(Br)cc(OC)c2O)nc2cc(S(=O)(=O)N(C)C)ccc21 | - | 12µM | - | ? | - | -
CC(C)N(Cc1nc(-c2ccccc2)no1)C(=O)c1ccc(Br)o1 | - | . | - | - | - | -
COc1cccc(C(=O)N(C)CC2CCN(CCc3cccc(C(F)(F)F)c3)CC2)c1 | - | ? | - | - | - | -
O=C(NCCc1ccc(F)cc1)c1cccc(NC(=O)c2ccccc2)c1 | - | ? | - | - | 23 | -
CC(C)C[C@H](NC(=O)c1nc[nH]c1C(=O)NCC(=O)OCc1ccccc1)C(=O)OCc1ccccc1 | - | ? | - | 4.65µM | - | ?
COc1ccc(C(CNC(=O)C(CCSC)NC(=O)c2ccccc2OC)N2CCCCC2)cc1 (stereo not drawn) | - | 12µM | - | ? | - | -
